# Legend:
# [1] = molecular target: Calcium/calmodulin-dependent protein kinase type 1 (Homo sapiens) (UniProt Q14012); details: at 1 µM
# [2] = molecular target: Calcium/calmodulin-dependent protein kinase type 1 (Homo sapiens) (UniProt Q14012); details: at 10 µM
# [3] = molecular target: Calcium/calmodulin-dependent protein kinase type II subunit beta (Homo sapiens) (UniProt Q13554); details: at 1 µM
# [4] = molecular target: Calcium/calmodulin-dependent protein kinase type II subunit beta (Homo sapiens) (UniProt Q13554); details: at 10 µM
# [5] = molecular target: Calcium/calmodulin-dependent protein kinase type II subunit gamma (Homo sapiens) (UniProt Q13555); details: at 1 µM
# [6] = molecular target: Calcium/calmodulin-dependent protein kinase type II subunit gamma (Homo sapiens) (UniProt Q13555); details: at 10 µM
# [7] = molecular target: Calcium/calmodulin-dependent protein kinase type II subunit delta (Homo sapiens) (UniProt Q13557); details: at 1 µM
# [8] = molecular target: Calcium/calmodulin-dependent protein kinase type II subunit delta (Homo sapiens) (UniProt Q13557); details: at 10 µM
# [9] = molecular target: T1, Calcium/calmodulin-dependent protein kinase type IV (Homo sapiens) (UniProt Q16566); details: at 1 µM
# T1 sequence (whole entry): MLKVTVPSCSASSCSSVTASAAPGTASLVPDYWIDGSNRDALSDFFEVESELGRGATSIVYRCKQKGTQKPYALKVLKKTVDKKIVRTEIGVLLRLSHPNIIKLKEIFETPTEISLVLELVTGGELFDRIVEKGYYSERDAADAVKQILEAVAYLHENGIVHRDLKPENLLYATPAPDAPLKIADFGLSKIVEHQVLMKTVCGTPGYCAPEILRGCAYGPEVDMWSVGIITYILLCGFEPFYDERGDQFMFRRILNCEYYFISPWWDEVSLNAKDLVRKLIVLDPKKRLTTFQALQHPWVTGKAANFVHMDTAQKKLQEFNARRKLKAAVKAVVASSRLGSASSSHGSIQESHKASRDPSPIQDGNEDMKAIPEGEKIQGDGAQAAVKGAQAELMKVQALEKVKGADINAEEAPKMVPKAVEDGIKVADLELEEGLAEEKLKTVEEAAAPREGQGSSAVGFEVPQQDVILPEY
# [10] = molecular target: T1, Calcium/calmodulin-dependent protein kinase type IV (Homo sapiens); details: at 10 µM
# [11] = molecular target: Death-associated protein kinase 1 (Homo sapiens) (UniProt P53355); details: at 10 µM
# [12] = molecular target: Death-associated protein kinase 2 (Homo sapiens) (UniProt Q9UIK4); details: at 1 µM
# [13] = molecular target: Death-associated protein kinase 2 (Homo sapiens) (UniProt Q9UIK4); details: at 10 µM
# [14] = molecular target: T2, Serine/threonine-protein kinase DCLK2 (Homo sapiens) (UniProt Q8N568); details: at 1 µM
# T2 sequence (whole entry): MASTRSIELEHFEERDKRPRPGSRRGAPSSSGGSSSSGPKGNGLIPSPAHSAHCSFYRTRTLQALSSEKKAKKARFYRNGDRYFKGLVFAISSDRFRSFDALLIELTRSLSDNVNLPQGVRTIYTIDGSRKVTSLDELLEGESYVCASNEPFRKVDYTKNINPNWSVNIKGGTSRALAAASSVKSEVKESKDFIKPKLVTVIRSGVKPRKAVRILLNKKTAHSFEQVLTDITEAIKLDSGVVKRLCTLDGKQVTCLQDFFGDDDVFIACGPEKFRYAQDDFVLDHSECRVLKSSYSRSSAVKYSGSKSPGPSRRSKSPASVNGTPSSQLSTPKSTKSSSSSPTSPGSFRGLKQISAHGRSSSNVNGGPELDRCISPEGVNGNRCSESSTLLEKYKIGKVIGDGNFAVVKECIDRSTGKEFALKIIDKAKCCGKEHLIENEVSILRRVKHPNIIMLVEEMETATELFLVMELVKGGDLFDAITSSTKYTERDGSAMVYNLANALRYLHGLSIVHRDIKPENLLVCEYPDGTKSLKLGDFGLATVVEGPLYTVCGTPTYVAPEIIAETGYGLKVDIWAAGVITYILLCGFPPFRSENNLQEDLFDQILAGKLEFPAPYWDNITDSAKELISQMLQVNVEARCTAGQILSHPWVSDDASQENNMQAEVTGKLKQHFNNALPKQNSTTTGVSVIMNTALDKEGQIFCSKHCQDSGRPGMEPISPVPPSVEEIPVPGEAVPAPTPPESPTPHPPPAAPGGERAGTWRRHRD
# [15] = molecular target: T2, Serine/threonine-protein kinase DCLK2 (Homo sapiens); details: at 10 µM
# [16] = molecular target: T3, Discoidin domain-containing receptor 2 (Homo sapiens) (UniProt Q16832); details: at 1 µM
# T3 sequence (whole entry): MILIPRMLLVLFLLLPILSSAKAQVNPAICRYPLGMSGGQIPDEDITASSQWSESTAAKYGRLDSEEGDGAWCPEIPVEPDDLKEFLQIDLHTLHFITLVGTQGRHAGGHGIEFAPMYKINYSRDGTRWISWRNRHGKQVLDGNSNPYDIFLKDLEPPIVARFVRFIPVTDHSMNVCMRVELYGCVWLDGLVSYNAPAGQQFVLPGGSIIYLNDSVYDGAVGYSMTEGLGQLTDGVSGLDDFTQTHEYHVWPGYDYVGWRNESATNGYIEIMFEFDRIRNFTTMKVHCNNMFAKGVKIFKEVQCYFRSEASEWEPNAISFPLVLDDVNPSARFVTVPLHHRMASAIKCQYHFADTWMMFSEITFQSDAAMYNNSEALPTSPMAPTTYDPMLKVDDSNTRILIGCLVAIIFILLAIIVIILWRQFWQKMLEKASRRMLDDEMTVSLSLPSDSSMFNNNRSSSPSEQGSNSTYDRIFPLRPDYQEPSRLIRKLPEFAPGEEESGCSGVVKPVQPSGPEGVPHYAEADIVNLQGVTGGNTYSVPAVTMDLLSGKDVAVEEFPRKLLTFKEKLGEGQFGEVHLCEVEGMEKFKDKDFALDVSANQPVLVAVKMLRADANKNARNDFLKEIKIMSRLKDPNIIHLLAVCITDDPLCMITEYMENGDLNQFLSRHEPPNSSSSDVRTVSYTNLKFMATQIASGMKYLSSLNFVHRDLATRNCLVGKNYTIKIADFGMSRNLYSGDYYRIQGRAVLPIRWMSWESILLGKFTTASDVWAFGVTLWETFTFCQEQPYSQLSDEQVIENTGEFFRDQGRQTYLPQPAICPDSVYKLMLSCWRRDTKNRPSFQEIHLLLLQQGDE
# [17] = molecular target: T3, Discoidin domain-containing receptor 2 (Homo sapiens); details: at 10 µM
# [18] = molecular target: T4, Myotonin-protein kinase (Homo sapiens) (UniProt Q09013); details: at 1 µM
# T4 sequence (whole entry): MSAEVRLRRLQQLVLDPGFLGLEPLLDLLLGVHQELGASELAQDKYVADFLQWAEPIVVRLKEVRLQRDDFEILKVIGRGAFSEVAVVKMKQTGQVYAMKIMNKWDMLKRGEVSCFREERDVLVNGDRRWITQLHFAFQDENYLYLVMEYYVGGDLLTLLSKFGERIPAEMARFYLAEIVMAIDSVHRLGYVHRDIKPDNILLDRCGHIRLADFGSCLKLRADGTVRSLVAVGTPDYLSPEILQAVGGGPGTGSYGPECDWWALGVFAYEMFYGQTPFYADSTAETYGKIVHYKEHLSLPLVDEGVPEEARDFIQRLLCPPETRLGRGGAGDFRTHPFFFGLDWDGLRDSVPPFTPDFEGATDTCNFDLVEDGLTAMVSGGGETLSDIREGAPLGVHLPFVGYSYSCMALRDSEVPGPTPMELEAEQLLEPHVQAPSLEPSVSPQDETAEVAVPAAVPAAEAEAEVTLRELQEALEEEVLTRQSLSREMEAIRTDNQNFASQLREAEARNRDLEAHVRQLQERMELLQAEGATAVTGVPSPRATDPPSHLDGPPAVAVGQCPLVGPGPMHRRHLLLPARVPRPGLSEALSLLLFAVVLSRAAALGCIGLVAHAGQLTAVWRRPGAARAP
# [19] = molecular target: T4, Myotonin-protein kinase (Homo sapiens); details: at 10 µM
# [20] = molecular target: T5, Serine/threonine-protein kinase 17A (Homo sapiens) (UniProt Q9UEE5); details: at 1 µM
# T5 sequence (whole entry): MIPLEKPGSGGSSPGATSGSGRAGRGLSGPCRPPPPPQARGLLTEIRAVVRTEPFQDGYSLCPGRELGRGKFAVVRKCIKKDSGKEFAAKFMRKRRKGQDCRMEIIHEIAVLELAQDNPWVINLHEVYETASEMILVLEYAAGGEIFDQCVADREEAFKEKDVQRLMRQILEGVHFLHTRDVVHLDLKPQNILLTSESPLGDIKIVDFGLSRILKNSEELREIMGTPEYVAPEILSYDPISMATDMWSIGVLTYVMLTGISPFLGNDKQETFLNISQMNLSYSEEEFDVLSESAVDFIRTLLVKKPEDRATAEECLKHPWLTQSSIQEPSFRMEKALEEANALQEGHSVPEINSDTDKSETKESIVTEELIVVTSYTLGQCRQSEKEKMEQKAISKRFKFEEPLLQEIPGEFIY
# Sequence of Calcium/calmodulin-dependent protein kinase type 1 (Homo sapiens) (Q14012 whole entry, looked up): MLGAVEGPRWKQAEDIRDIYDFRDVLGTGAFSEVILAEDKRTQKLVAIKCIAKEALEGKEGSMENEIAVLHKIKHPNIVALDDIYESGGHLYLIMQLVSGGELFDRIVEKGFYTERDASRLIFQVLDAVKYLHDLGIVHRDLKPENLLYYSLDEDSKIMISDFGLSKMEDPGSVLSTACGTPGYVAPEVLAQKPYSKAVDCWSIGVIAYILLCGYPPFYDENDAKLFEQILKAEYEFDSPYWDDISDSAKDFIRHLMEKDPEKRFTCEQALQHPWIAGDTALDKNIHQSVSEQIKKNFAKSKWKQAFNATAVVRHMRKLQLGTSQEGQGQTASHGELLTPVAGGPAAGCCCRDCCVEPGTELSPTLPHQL
# Sequence of Calcium/calmodulin-dependent protein kinase type II subunit delta (Homo sapiens) (Q13557 whole entry): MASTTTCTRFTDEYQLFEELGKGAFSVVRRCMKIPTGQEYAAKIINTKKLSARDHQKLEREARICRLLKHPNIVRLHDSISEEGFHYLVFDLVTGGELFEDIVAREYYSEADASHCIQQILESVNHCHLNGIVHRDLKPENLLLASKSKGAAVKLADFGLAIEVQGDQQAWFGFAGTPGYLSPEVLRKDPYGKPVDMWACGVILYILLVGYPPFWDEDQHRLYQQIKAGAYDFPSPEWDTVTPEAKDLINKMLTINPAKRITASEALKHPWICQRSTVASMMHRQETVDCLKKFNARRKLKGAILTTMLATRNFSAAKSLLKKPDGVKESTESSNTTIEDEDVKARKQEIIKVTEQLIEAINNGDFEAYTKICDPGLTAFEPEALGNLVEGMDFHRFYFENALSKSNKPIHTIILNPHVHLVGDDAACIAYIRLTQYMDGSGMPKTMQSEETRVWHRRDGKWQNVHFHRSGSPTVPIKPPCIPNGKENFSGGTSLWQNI
# Sequence of Calcium/calmodulin-dependent protein kinase type II subunit beta (Homo sapiens) (Q13554 whole entry): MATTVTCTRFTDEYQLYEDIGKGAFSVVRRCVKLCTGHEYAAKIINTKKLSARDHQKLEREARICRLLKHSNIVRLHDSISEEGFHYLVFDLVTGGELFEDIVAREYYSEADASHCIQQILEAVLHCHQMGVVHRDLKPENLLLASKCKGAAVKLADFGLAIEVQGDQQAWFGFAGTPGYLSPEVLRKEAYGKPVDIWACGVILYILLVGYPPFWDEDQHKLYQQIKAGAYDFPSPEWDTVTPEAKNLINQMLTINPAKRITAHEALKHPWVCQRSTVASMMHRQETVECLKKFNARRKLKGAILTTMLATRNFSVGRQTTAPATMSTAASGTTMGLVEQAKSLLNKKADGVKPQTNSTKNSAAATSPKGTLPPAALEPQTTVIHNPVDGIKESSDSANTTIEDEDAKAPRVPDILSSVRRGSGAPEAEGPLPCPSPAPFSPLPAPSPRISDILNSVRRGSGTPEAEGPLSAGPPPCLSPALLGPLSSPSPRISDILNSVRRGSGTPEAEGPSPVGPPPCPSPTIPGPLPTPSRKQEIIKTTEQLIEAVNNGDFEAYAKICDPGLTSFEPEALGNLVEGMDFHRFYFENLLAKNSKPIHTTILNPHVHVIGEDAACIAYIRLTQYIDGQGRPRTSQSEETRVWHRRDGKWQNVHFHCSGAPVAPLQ
# Sequence of Death-associated protein kinase 1 (Homo sapiens) (P53355 whole entry, looked up): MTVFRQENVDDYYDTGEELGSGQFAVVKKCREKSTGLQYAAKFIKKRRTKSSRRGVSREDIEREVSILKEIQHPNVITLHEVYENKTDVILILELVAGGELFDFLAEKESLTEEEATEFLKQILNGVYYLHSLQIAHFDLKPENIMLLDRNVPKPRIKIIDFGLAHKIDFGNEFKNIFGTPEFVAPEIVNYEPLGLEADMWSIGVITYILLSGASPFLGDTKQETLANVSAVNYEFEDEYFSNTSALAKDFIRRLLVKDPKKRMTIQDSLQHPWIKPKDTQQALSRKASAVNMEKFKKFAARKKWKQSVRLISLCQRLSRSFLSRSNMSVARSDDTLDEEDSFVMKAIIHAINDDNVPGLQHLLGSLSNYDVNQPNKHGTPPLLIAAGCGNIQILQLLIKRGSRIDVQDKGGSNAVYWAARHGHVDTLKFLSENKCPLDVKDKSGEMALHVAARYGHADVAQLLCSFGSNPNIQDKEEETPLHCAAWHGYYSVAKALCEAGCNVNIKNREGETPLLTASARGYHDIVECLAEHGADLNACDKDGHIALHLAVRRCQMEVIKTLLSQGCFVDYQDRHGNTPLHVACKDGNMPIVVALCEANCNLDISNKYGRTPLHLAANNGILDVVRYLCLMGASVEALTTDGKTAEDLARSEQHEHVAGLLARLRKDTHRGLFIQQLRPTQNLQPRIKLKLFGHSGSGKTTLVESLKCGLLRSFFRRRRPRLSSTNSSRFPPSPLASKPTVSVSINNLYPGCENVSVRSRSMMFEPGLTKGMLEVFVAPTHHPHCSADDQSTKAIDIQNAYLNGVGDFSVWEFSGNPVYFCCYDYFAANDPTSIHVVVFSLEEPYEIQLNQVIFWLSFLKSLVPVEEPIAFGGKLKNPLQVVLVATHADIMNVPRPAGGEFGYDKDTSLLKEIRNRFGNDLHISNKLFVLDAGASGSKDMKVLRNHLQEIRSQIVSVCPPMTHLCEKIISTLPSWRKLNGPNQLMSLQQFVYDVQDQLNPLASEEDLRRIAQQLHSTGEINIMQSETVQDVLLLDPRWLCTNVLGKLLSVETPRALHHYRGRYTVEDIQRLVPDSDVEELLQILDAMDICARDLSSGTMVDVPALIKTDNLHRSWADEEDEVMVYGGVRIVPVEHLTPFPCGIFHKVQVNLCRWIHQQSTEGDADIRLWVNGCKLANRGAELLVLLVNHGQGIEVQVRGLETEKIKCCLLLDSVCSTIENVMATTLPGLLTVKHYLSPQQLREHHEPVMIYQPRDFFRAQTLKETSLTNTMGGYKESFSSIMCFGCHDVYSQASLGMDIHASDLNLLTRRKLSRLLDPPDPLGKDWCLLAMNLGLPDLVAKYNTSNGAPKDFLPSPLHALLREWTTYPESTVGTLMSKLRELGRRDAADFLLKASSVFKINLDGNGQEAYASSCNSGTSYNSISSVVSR
# Sequence of Death-associated protein kinase 2 (Homo sapiens) (Q9UIK4 whole entry, looked up): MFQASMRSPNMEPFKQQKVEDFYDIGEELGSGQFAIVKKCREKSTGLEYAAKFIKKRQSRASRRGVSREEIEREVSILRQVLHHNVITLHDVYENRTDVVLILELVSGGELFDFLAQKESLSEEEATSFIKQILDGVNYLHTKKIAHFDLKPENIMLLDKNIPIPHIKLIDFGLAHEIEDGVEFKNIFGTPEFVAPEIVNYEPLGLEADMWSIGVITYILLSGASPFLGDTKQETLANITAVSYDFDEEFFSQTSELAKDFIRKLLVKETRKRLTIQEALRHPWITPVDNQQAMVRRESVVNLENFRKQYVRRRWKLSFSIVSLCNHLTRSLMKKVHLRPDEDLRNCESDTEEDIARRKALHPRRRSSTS
# Sequence of Calcium/calmodulin-dependent protein kinase type II subunit gamma (Homo sapiens) (Q13555 whole entry): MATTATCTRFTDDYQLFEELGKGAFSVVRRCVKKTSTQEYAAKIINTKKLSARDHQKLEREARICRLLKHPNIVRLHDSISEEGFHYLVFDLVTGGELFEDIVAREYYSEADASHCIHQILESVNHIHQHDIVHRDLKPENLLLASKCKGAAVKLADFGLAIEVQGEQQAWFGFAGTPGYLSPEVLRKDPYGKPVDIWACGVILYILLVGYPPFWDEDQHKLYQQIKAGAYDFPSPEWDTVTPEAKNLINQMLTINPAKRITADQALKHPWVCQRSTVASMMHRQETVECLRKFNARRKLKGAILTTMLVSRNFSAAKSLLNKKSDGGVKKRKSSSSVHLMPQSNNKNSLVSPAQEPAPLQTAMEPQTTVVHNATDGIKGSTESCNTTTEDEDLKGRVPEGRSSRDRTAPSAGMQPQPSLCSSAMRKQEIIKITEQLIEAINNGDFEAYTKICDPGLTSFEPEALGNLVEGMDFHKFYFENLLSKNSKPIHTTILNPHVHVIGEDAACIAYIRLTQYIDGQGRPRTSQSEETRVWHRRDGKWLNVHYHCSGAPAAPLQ
Compound,residual activity [1] [%],residual activity [2] [%],residual activity [3] [%],residual activity [4] [%],residual activity [5] [%],residual activity [6] [%],residual activity [7] [%],residual activity [8] [%],residual activity [9] [%],residual activity [10] [%],residual activity [11] [%],residual activity [12] [%],residual activity [13] [%],residual activity [14] [%],residual activity [15] [%],residual activity [16] [%],residual activity [17] [%],residual activity [18] [%],residual activity [19] [%],residual activity [20] [%]
CNc1cc2c(Nc3cccc(Br)c3)ncnc2cn1,95,65,87,51,93,32,85,42,110,56,60,86,69,121,97,84,68,107,113,64
O=C1NC(=O)c2c1c1c3ccccc3[nH]c1c1[nH]c3cc(Br)ccc3c21,89,70,92,66,18,21,15,18,103,99,92,98,71,83,96,101,98,115,97,67
CO[C@H]1C[C@@H]2CC[C@@H](C)[C@@](O)(O2)C(=O)C(=O)N2CCCC[C@H]2C(=O)O[C@H]([C@H](C)C[C@@H]2CC[C@@H](O)[C@H](OC)C2)CC(=O)[C@H](C)/C=C(\C)[C@@H](O)[C@@H](OC)C(=O)[C@H](C)C[C@H](C)/C=C/C=C/C=C/1C,108,84,92,79,103,96,109,99,131,119,108,93,110,137,360,115,110,145,139,113
CC(=O)O/N=C1\C(=C2\C(=O)Nc3cc(Br)ccc32)Nc2ccccc21,82,50,79,27,23,4,17,4,100,90,84,86,65,107,94,91,71,106,89,63
O=C(Nc1cccc(Nc2nccc(Nc3cccc(C(F)(F)F)c3)n2)c1)C1CC1,86,31,100,38,76,12,66,19,84,62,60,93,68,82,102,79,30,72,125,73
Ic1cccc(CSc2nnc(-c3ccncc3)o2)c1,97,79,75,55,85,74,73,65,106,100,76,96,100,100,97,86,82,82,81,100
